# Source: PubChem BioAssay (EPA / NIEHS)
# Active and inactive are the calls of the source. Rule for the calls: active = hit-call score of the fitted dose curve at least 0.9, where 1 is the maximum; inactive = score below 0.9.
# Molecular target: Hepatocyte nuclear factor 3-beta (Homo sapiens) (UniProt Q9Y261)
# Assay: ATG_FoxA2_CIS: Attagene CIS-FACTORIAL HepG2 Assay for human Forkhead box A2 (FOXA2) (AID 2282942)
# Details: HepG2 cis-reporter transcription factor activity, 24 h; actives raise or lower the signal
# Procedure: ATG_CIS is a cell-based, multiplexed-readout assay that uses HepG2, a human liver cell line, with measurements taken at 24 hours after chemical dosing in a 24-well plate.ATG_FoxA2_CIS is one of 52 assay component(s) measured or calculated from the ATG_CIS assay. It is designed to make measurements of mRNA induction, a form of inducible reporter, as detected with fluorescence intensity signals by Reverse transcription polymerase chain reaction (RT-PCR) and Capillary electrophoresis technology.Data from the assay component ATG_FoxA2_CIS was analyzed into 1 assay endpoint. This assay endpoint, ATG_FoxA2_CIS, was analyzed with bidirectional fitting relative to DMSO as the negative control and baseline of activity. Using a type of inducible reporter, measures of mRNA for gain or loss-of-signal activity can be used to understand the reporter gene at the transcription factor-level as they relate to the gene FOXA2. Furthermore, this assay endpoint can be referred to as a primary readout, because this assay has produced multiple assay endpoints where this one serves a reporter gene function. To generalize the intended target to other relatable targets, this assay endpoint is annotated to the dna binding intended target family, where the subfamily is forkhead box protein.
# Human liver HepG2 cells are transiently transfected with multiple reporter transcription units (MRTUs) in 6-well plates using FuGene 6 reagent (Roche; 3 ml FuGene/1 mg DNA). The MRTU constructs are regulated by a cis-regulating element (promoter). […] A major difference between the CIS and TRANS system is that in CIS activities of endogenous TFs are measured, whereas the TRANS assay evaluates changes in activities of exogenous, chimeric NR-Gal4 proteins. […] At the end of 24 hour incubation, total RNA was isolated using TriZol reagent (Invitrogen). The isolated RNA is then reverse-transcribed using oligo(dT) primer and Mo-MLV reverse transcriptase (Invitrogen) with DNAse I (Ambion) treatment for 30 min. The one-tenth of the produced cDNA was amplified by PCR using Taq DNA polymerase (Invitrogen) and two reporter sequence-specific primers. The PCR products were fluorescently labeled by primer extension with 6-arboxyfluorescein (6-FAM) 5'-labeled reporter sequence-specific primer (2 min at 95 C, 20 s at 68 C and 10 min at 72 C) and these products were digested with 5U of HpaI (New England Biolabs) for 2h at 37 C. The fragments were purified using Qiaquick PCR columns (Qiagen), analyzed on an ABI 3130xL genetic analyzer (Applied Biosystems) with peak positions identified by using a set of X-rhodamine (ROX)-labeled MapMarker1000 molecular weight standards (BioVentures). The raw capillary electrophoresis data was processed using Attagraph software (Attagene).
# Sequence of Hepatocyte nuclear factor 3-beta (Homo sapiens) (Q9Y261 whole entry, looked up): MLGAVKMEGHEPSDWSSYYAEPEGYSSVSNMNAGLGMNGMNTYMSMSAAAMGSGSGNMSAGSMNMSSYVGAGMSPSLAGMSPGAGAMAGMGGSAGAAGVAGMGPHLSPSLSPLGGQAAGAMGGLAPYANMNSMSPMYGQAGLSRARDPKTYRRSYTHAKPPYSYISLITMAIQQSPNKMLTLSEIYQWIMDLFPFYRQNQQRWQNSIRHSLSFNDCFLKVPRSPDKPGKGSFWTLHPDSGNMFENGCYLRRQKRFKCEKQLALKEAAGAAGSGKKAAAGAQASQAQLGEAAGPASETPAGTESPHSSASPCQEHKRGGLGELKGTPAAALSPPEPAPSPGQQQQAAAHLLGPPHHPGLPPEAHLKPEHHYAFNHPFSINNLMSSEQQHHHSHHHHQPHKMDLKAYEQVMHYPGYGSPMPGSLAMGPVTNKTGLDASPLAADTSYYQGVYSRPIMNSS
row,SMILES,outcome
1,COc1ccc(-n2nc(C(F)F)cc2-c2ccc(S(C)=O)cc2)cc1 (stereo not given),inactive
2,CC(C)=CCCC(C)=CC=O,inactive
3,CCc1cc(SCc2sc(-c3ccc(C(F)(F)F)cc3)nc2CN2CCN(c3ccc(OC)cc3)CC2)ccc1OCC(=O)O,inactive
4,O=C(OC[C@H]1O[C@@H](OC(=O)c2cc(O)c(O)c(OC(=O)c3cc(O)c(O)c(O)c3)c2)[C@H](OC(=O)c2cc(O)c(O)c(OC(=O)c3cc(O)c(O)c(O)c3)c2)[C@@H](OC(=O)c2cc(O)c(O)c(OC(=O)c3cc(O)c(O)c(O)c3)c2)[C@@H]1OC(=O)c1cc(O)c(O)c(OC(=O)c2cc(O)c(O)c(O)c2)c1)c1cc(O)c(O)c(OC(=O)c2cc(O)c(O)c(O)c2)c1,inactive
5,COCCOCCOCCOC,inactive
6,CC/C(=C\C(=N/O)C(N)=O)C(C)[N+](=O)[O-] (stereo not given),inactive
7,O=C(O)c1cccc(N(Cc2cccnc2)c2ccc(OC(F)F)c(OC(F)F)c2)c1,inactive
8,CC(=O)OC[C@H]1O[C@@](COC(C)=O)(O[C@H]2O[C@H](COC(C)=O)[C@@H](OC(C)=O)[C@H](OC(C)=O)[C@H]2OC(C)=O)[C@@H](OC(C)=O)[C@@H]1OC(C)=O,inactive
9,Nc1cccc(N)c1,inactive
10,CC[C@H]1OC(=O)[C@H](C)[C@@H](O[C@H]2C[C@@](C)(OC)[C@@H](O)[C@H](C)O2)[C@H](C)[C@@H](O[C@@H]2O[C@H](C)C[C@H](N(C)C)[C@H]2O)[C@](C)(O)C[C@@H](C)C(=O)[C@H](C)[C@@H](O)[C@]1(C)O,inactive
11,O=C(O)c1cc(N=Nc2ccc(S(=O)(=O)Nc3ccccn3)cc2)ccc1O,inactive
12,CC(C)c1cccc(C(C)C)c1N1C(=O)c2ccc(O)cc2C1=O,inactive
13,Fc1ccccc1[C@@H](F)COC1CCC(Nc2ncnc3[nH]ncc23)CC1 (stereo not given in full),inactive
14,O=C1CCC(N2C(=O)c3ccccc3C2=O)C(=O)N1 (stereo not given),inactive
15,CCCCCCCCCCCCCCCO,inactive
16,C1N2CN3CN1CN(C2)C3,inactive
17,C[C@](N)(Cc1ccc(O)c(O)c1)C(=O)O,inactive
18,Cc1ccc(S(=O)(=O)O)cc1C,inactive
19,CC(C)=CCC/C(C)=C\CO,inactive
20,CCC(C)(C)C(=O)O[C@H]1C[C@@H](C)C=C2C=C[C@H](C)[C@H](CC[C@@H]3C[C@@H](O)CC(=O)O3)[C@H]21,inactive

row,SMILES,outcome
1,O=C1OC(=O)C2C3C=CC(C3)C12 (stereo not given),inactive
2,CCCCCCCCCCCCc1ccccc1,inactive
3,CC(C)CC(C)(O)C#CC(C)(O)CC(C)C (stereo not given),inactive
4,CCCCC(CC)COC(=O)CCCCCCCCC(=O)OCC(CC)CCCC (stereo not given),inactive
5,CC1(C)C(=O)N(Br)C(=O)N1Br,inactive
6,Clc1nc(Cl)c(Cl)c(Cl)c1Cl,inactive
7,O=C(NS(=O)(=O)/C=C/c1ccccc1)c1ccc(F)cc1Cl,inactive
8,CNS(=O)(=O)c1cc(C(=O)N2CCC(CCN3C4CCC3CC(n3c(C)nc5ccccc53)C4)(c3cccc(F)c3)CC2)c(Cl)cc1F (stereo not given),inactive
9,NC(=O)NO,inactive
10,CCOC(=O)CC(CC(=O)OCC)(OC(C)=O)C(=O)OCC,inactive
11,O=C(O)CC(O)C(=O)O (stereo not given),inactive
12,O=C(O)c1cccc(Oc2ccccc2)c1,inactive
13,Nc1nc2ncc(CNc3ccc(C(=O)N[C@@H](CCC(=O)O)C(=O)O)cc3)nc2c(=O)[nH]1,inactive
14,Cn1c(=O)cc(Oc2ccc(F)cc2F)c2cnc(NCC(C)(C)O)nc21,inactive
15,CC(=O)c1ccc2c(c1)[C@H](NC(=O)c1ccc(F)cc1)[C@@H](O)C(C)(C)O2,inactive
16,CC1=CC(=O)CC(C)(C)C1,inactive
17,O=P(OC(CCl)CCl)(OC(CCl)CCl)OC(CCl)CCl,inactive
18,CCOCCOCCOCCO,inactive
19,CCN(C(=O)c1cc(C)cc(OC[C@H](C)Nc2ccncc2)c1)C(C)C,inactive
20,CCCCCCc1ccc(O)cc1O,inactive
